# Measurements taken from the supplement of paper PMC8728848.
# This excerpt belongs to a sample that is enriched for the strongest signals.
# What was measured:
# Experiment in all cases: glycan array binding signal (z-score within array); higher = stronger binding
# Details in all cases: glycan notation: IUPAC condensed, linker removed
# [1] = target: Fuc(a1-2)Gal(b1-3)GlcNAc(b1-2)Man(a1-3)[Fuc(a1-2)Gal(b1-3)GlcNAc(b1-2)Man(a1-6)]Man(b1-4)GlcNAc(b1-4)[Fuc(a1-6)]GlcNAc
# Outline: (§1)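 Arrays were curated from the Consortium for Functional Glycomics database, 3228 in total, and kept only where the protein sequence was available. Binding is expressed as a within-array Z-score. This score was averaged across arrays of the same protein sequence at different concentrations or buffers and across linkers, and negative values can be read as non-binding.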
# [2] = target: Fuc(a1-2)Gal(b1-4)GlcNAc(b1-2)Man(a1-3)[Fuc(a1-2)Gal(b1-4)GlcNAc(b1-2)Man(a1-6)]Man(b1-4)GlcNAc(b1-4)[Fuc(a1-6)]GlcNAc
# Outline: as §1
# [3] = target: Fuc(a1-2)[Gal(a1-3)]Gal(b1-3)GlcNAc(b1-3)GalNAc
# Outline: as §1
# [4] = target: Fuc(a1-2)[Gal(a1-3)]Gal(b1-3)GlcNAc(b1-6)GalNAc
# Outline: as §1
# [5] = target: Fuc(a1-2)[Gal(a1-3)]Gal(b1-4)GlcNAc(b1-2)Man(a1-3)[Fuc(a1-2)[Gal(a1-3)]Gal(b1-4)GlcNAc(b1-2)Man(a1-6)]Man(b1-4)GlcNAc(b1-4)[Fuc(a1-6)]GlcNAc
# Outline: as §1
# [6] = target: Fuc(a1-2)[GalNAc(a1-3)]Gal(b1-3)GlcNAc(b1-3)GalNAc
# Outline: as §1
# [7] = target: Fuc(a1-2)[GalNAc(a1-3)]Gal(b1-4)GlcNAc(b1-3)[Fuc(a1-2)[GalNAc(a1-3)]Gal(b1-4)GlcNAc(b1-6)]GalNAc
# Outline: as §1
# [8] = target: Fuc(a1-3)[Gal(b1-4)]Glc6S
# Outline: as §1
# [9] = target: Fuc(a1-3)[Gal(b1-4)]GlcNAc(b1-3)GalNAc
# Outline: as §1
# [10] = target: Fuc(a1-3)[Gal3S(b1-4)]GlcNAc6S
# Outline: as §1
# [11] = target: Fuc(a1-3)[GalNAc(b1-4)]GlcNAc
# Outline: as §1
# [12] = target: Gal(a1-3)Gal(b1-3)GlcNAc(b1-2)Man
# Outline: as §1
# [13] = target: Gal(a1-3)Gal(b1-3)[Fuc(a1-4)]GlcNAc(b1-2)Man(a1-3)[Gal(a1-3)Gal(b1-3)[Fuc(a1-4)]GlcNAc(b1-2)Man(a1-6)]Man(b1-4)GlcNAc(b1-4)GlcNAc
# Outline: as §1
# [14] = target: Gal(a1-3)Gal(b1-4)[Fuc(a1-3)]GlcNAc
# Outline: as §1
# [15] = target: Gal(a1-4)Gal(b1-4)GlcNAc(b1-2)Man(a1-3)[Gal(a1-4)Gal(b1-4)GlcNAc(b1-2)Man(a1-6)]Man(b1-4)GlcNAc(b1-4)GlcNAc
# Outline: as §1
# [16] = target: Gal(b1-3)GlcNAc(a1-3)Gal(b1-4)GlcNAc
# Outline: as §1
# [17] = target: Gal(b1-3)GlcNAc(b1-2)[Gal(b1-3)GlcNAc(b1-6)]Man(a1-6)[Gal(b1-3)GlcNAc(b1-2)Man(a1-3)]Man(b1-4)GlcNAc(b1-4)GlcNAc
# Outline: as §1
# [18] = target: Gal(b1-3)GlcNAc(b1-3)Gal(b1-4)GlcNAc
# Outline: as §1
# [19] = target: Gal(b1-3)GlcNAc(b1-3)Gal(b1-4)[Fuc(a1-3)]GlcNAc
# Outline: as §1
# [20] = target: Gal(b1-3)GlcNAc(b1-3)Gal(b1-4)[Fuc(a1-3)]GlcNAc(b1-6)[Gal(b1-3)GlcNAc(b1-3)]Gal(b1-4)Glc
# Outline: as §1
# [21] = target: Gal(b1-3)GlcNAc(b1-6)[Gal(b1-3)]GalNAc
# Outline: as §1
# [22] = target: Gal(b1-4)GlcNAc(b1-3)Gal(b1-4)Glc
# Outline: as §1
# [23] = target: Gal(b1-4)GlcNAc(b1-3)Gal(b1-4)GlcNAc(b1-3)Gal(b1-4)GlcNAc(b1-3)Gal(b1-4)GlcNAc(b1-2)Man(a1-3)[Gal(b1-4)GlcNAc(b1-3)Gal(b1-4)GlcNAc(b1-3)Gal(b1-4)GlcNAc(b1-3)Gal(b1-4)GlcNAc(b1-2)Man(a1-6)]Man(b1-4)GlcNAc(b1-4)[Fuc(a1-6)]GlcNAc
# Outline: as §1
# Gal6S(b1-3)GlcNAc = target: Gal6S(b1-3)GlcNAc
# Outline: as §1
# GalNAc(a1-3)GalNAc = target: GalNAc(a1-3)GalNAc
# Outline: as §1
# [24] = target: Glc(a1-2)Glc(a1-3)Glc(a1-3)Man(a1-2)Man(a1-2)Man(a1-3)[Man(a1-2)Man(a1-3)[Man(a1-2)Man(a1-6)]Man(a1-6)]Man(b1-4)GlcNAc
# Outline: as §1
# [25] = target: GlcA(b1-3)GlcNAc(b1-4)GlcA(b1-3)GlcNAc(b1-4)GlcA(b1-3)GlcNAc(b1-4)GlcA(b1-3)GlcNAc(b1-4)GlcA(b1-3)GlcNAc(b1-4)GlcA(b1-3)GlcNAc(b1-4)GlcA(b1-3)GlcNAc(b1-4)GlcA(b1-3)GlcNAc
# Outline: as §1
# [26] = target: GlcNAc(a1-3)Gal(b1-4)GlcNAc
# Outline: as §1
# [27] = target: GlcNAc(b1-2)Man(a1-3)[GlcNAc(b1-2)Man(a1-6)]Man(b1-4)GlcNAc(b1-4)GlcNAc
# Outline: as §1
# [28] = target: GlcNAc(b1-2)Man(a1-3)[Man(a1-3)[Man(a1-6)]Man(a1-6)][GlcNAc(b1-4)]Man(b1-4)GlcNAc(b1-4)GlcNAc
# Outline: as §1
binder,measurement,setting,value
Banana lectin (Musa acuminata) (protein) MNGAIKVGAWGGNGGSAFDMGPAYRIISVKIFSGDVVDGVDVTFTYYGKTETRHYGGSGGTPHEIVLQEGEYLVGMAGEVANYHGAVVLGKLGFSTNKKAYGPFGNTGGTPFSLPIAAGKISGFFGRGGKFLDAIGVYLEPLEHHHHHH,glycan array binding signal (z-score),[1],0.041
same,glycan array binding signal (z-score),[2],0.084
same,glycan array binding signal (z-score),[3],-0.22
same,glycan array binding signal (z-score),[4],-0.374
same,glycan array binding signal (z-score),[5],0.595
same,glycan array binding signal (z-score),[6],-0.215
same,glycan array binding signal (z-score),[7],-0.173
same,glycan array binding signal (z-score),[8],-0.211
same,glycan array binding signal (z-score),[9],-0.268
same,glycan array binding signal (z-score),[10],-0.212
same,glycan array binding signal (z-score),[11],-0.132
same,glycan array binding signal (z-score),[12],-0.189
same,glycan array binding signal (z-score),[13],0.245
same,glycan array binding signal (z-score),[14],-0.222
same,glycan array binding signal (z-score),[15],-0.174
same,glycan array binding signal (z-score),[16],3.29
same,glycan array binding signal (z-score),[17],0.504
same,glycan array binding signal (z-score),[18],-0.264
same,glycan array binding signal (z-score),[19],-0.216
same,glycan array binding signal (z-score),[20],-0.216
same,glycan array binding signal (z-score),[21],0.054
same,glycan array binding signal (z-score),[22],-0.22
same,glycan array binding signal (z-score),[23],-0.154
same,glycan array binding signal (z-score),Gal6S(b1-3)GlcNAc,-0.197
same,glycan array binding signal (z-score),GalNAc(a1-3)GalNAc,-0.213
same,glycan array binding signal (z-score),[24],1.56
same,glycan array binding signal (z-score),[25],-0.99
same,glycan array binding signal (z-score),[26],0.842
same,glycan array binding signal (z-score),[27],0.105
same,glycan array binding signal (z-score),[28],-0.039
